# Assay outcomes deposited in PubChem BioAssay by The Scripps Research Institute Molecular Screening Center.
# Only some compounds are listed: those with a hit (about 3.5% of all), similar ones and a draw of the others.
# MITF inh – blocks human microphthalmia-associated transcription factor; actives 0.91% (n = 650,000); AlphaScreen MITF homodimerization, bead proximity signal; AID 1259374; inhibition, % at 2.6 µM; O75030; in the data active = inhibition above about 50%;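 note: 0% = vehicle wells with protein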
# FBW7 act – activators of human E3 ligase FBW7; actives 0.13% (n = 650,000); AlphaScreen FBW7–phospho-cyclin E peptide binding, activator screen; normalized activity (activation), % at 26.1 µM; AID 1259310; in the data active = normalized activity above about 1.9%;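 note: purified mutant Fbw7 with reduced substrate affinity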
# GPR151 ag – activators of human GPR151 | actives 1% (n = 650,000) | PathHunter beta-arrestin GPR151 cells, luminescence | Q8TDV0 | activation, % at 11.2 µM | AID 1508602; in the data active = activation above about 4.9%;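 note: 0% = median of compound wells and 100% = cells with positive control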
# TEAD-YAP block – TEAD-YAP interaction inhibition. HEK-TIYL cells, TEAD-Gal4/YAP UAS-luciferase luminescence. inhibition, % at 9.12 µM. actives 1.4% (n = 640,000); in the data active = inhibition above about 32%;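 note: 0% = median of test compound wells and 100% = reference inhibitor wells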
# MITF inh conf – human MITF inhibition, confirmation. shares compounds with MITF inh. AlphaScreen MITF homodimerization, biotin/His-MITF beads. inhibition, % at 2.6 µM. actives 16% (n = 4,700). AID 1259372;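 active = inhibition above a cutoff derived from the DMSO control wells, cut at about 28% in these data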;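 note: 0% = MITF dimer wells with DMSO only; inhibitors lower the bead chemiluminescence by keeping MITF from dimerizing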
# AS interf DR – counter-screen: compounds optically interfering with AlphaScreen; shares compounds with MITF inh; AlphaScreen optical interference counterscreen, cell-free; IC50, µM; actives 6% (n = 480); AID 1259373; call rule not given here
# AlphaScreen intf2 – counter-screen: compounds optically interfering with AlphaScreen; inhibition, % at 2.6 µM; LysRS AlphaScreen counterscreen, signal interference, triplicate; shares compounds with MITF inh; actives 7.6% (n = 4,700);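 active = inhibition above a cutoff derived from the DMSO control wells, cut at about 30% in these data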
# * = called active by the depositor; . = no result shown.
SMILES,MITF inh,FBW7 act,GPR151 ag,TEAD-YAP block,MITF inh conf,AlphaScreen intf2,others
Nc1cccc(NC(=O)CCC(=O)O)c1,10,0,-1,1,.,.,
O=C(O)/C=C/c1cccc(-c2cnn3c(NCCc4ccccn4)ccnc23)c1,53*,0,0,3,3,15,
COc1ccc(S(=O)(=O)NCC2CCCN(Cc3ccncc3)C2)cc1 (stereo not given),-4,0,1,6,.,.,
CCC(=O)c1ccccc1OCCCN1CCN(Cc2ccccc2)CC1,56*,0,1,4,4,20,
O=C(N/N=C/c1c2ccccc2cc2ccccc12)C(=O)Nc1ccccc1F,7,0,1,0,.,.,
Cc1noc(C)c1CN1CCN(C(=O)c2cc(=O)c3ccccc3o2)CC1,10,0,1,-4,.,.,
Cc1cc(-n2c(SCC(=O)NCc3ccco3)nc3n[nH]c(C)c3c2=N)ccc1Cl,1,0,5,2,.,.,
CCCCOc1ccc(CN2CCN(CCOCCO)CC2)cc1,76*,0,2,6,18,-1,
CCCCOc1ccc(NC(=O)C2CCCCC2C(=O)O)cc1 (stereo not given),8,0,0,4,.,.,
Cc1ccc(-c2ncn(-c3ccc(Nc4cc(-n5cnc(Nc6ccccc6)n5)c(F)cn4)cc3)n2)cn1,91*,0,-1,-4,52*,-10,AS interf DR=>6.5
Nc1c(C(=O)Nc2ccc3ccccc3c2)sc2nc3c(cc12)CCC3,-5,0,0,-46,.,.,
CCCS(=O)(=O)N1CCN(Cc2ccccc2OCC)CC1,74*,0,-1,7,2,11,
COC(=O)c1ccccc1NC(=O)CN(c1ccccc1OC)S(C)(=O)=O,-19,0,-1,-1,.,.,
COc1ccc(Cl)cc1NC(=O)n1cc(C)cn1,6,0,-1,6,.,.,
Clc1ccc(OCCCCN2CCNCC2)c(Br)c1,79*,0,-1,-5,4,16,
CCC(O)(C#CCN1CCCC1)CC,14,1,1,-3,.,.,
Cc1cc(OCCCCNCCO)ccc1C(C)C,62*,0,-1,3,-12,-3,
COc1ccc(OC)c(CN2CCN(Cc3ccccc3C)CC2)c1,51*,0,-2,-3,6,8,
COc1ccccc1NC(=O)C1=C(C)NC(SCC(=O)Nc2cccc(C)c2C)=C(C#N)C1c1ccco1 (stereo not given),56*,0,0,32*,3,7,
Cc1ccc(/C=C2/N=C(c3ccc(C)c(C)c3)OC2=O)o1,16,0,0,7,.,.,
N#Cc1ccccc1OCC(=O)N=Nc1c(O)[nH]c2ccc([N+](=O)[O-])cc12,10,0,1,11,.,.,
COc1ccc(CN2CCN(Cc3cccc(OC)c3OC)CC2)cc1,75*,0,-1,-6,9,12,
Cc1cc(OCCOCCN2CCNCC2)cc(C)c1Cl,64*,0,0,-5,4,8,
Clc1ccc(-c2cnc3ccc(NCCc4ccccn4)nn23)cc1,18,1,1,29,.,.,
Cc1ccc(OCCCCN2CCCC2)c([N+](=O)[O-])c1,83*,0,0,4,-8,-2,
CCc1ccc(CN2CCN(C(=O)c3ccccc3F)CC2)cc1,51*,0,0,16,8,10,
Cc1ccc(-c2csc3ncn(Cc4c(F)cccc4Cl)c(=O)c23)cc1,-1,0,1,-1,.,.,
CC1CCCN(C(=O)C2CCN(Cc3cccc(Br)c3)CC2)C1 (stereo not given),62*,1,0,6,-7,-2,
